KCNQ2 inh – inhibitors of rat KCNQ2 potassium channel; O88943; CHO-K1 KCNQ2, FluxOR thallium flux, 20 min; stronger effect = lower value; B-score at 10 µM; actives 1.1% (n = 310,000);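 active = fluorescence ratio B-score at most minus 3 library SDs, with starting brightness B-score within 2 library SDs, cut at about -5.5 in these data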
Target sequence (O88943 whole entry, looked up): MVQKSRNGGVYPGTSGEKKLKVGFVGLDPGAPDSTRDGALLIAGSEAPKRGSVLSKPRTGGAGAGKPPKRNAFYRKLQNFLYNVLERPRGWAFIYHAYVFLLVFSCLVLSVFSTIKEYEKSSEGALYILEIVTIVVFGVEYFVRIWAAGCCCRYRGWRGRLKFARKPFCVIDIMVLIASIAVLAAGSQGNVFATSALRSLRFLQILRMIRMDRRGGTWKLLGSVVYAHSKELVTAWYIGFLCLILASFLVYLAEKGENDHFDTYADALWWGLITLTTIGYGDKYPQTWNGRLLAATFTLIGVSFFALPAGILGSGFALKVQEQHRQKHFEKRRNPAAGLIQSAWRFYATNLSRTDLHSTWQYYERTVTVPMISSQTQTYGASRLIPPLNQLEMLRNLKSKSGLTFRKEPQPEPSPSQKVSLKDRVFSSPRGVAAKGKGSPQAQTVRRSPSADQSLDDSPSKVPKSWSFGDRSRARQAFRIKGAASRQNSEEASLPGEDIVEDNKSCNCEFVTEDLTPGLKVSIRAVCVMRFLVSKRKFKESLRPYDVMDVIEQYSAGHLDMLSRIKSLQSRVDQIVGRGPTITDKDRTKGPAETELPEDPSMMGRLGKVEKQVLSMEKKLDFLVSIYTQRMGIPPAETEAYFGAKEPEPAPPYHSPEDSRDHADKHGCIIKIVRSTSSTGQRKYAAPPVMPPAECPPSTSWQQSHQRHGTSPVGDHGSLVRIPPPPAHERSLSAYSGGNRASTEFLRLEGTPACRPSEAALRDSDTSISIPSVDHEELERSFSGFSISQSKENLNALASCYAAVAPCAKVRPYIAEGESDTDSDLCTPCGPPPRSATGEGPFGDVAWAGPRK
KCNQ2 pot – potentiators of rat KCNQ2 potassium channel | O88943 | CHO-K1 KCNQ2, FluxOR thallium flux fluorescence; stronger effect = higher value | B-score at 10 µM | actives 0.54% (n = 310,000) | AID 2239;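 active = fluorescence ratio B-score at least 3 SD of library B-scores, with initial fluorescence B-score within 3 of them, cut at about 5.3 in these data; same plate scores as AID 2156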;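 note: B-score of peak minus minimum over baseline fluorescence ratio after K+ and Tl+ stimulus; positive B-score means potentiation of KCNQ2 with more thallium influx and brighter signal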
Kir21 conf inh – confirmation of mouse Kir2.1 potassium channel inhibitors; shares compounds with KCNQ2 pot; Kir2.1-expressing cells, FluxOR thallium flux fluorescence; stronger effect = lower value; Tl flux remaining, % of negative control (stronger effect = lower value), % at 10 µM; actives 41% (n = 2,300);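 active = Primary-screen hit whose thallium flux fell at least 3 control SD below untreated wells in both duplicates, with normal baseline fluorescence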
HEK293 Tl flux – counter-screen for Kir2.1 inhibitors: effect in parental HEK293 cells. shares compounds with KCNQ2 pot. FluxOR thallium flux fluorescence; 0% = unstimulated blank wells. FluxOR signal as % of negative control (100 = no effect), % at 10 µM. actives 19% (n = 2,300). AID 2105;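 active = dye signal at least 3 control SD above or below untreated wells in both duplicates, raw fluorescence within 3, either direction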;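 note: percent is based on the flux ratio of peak minus minimum fluorescence over baseline F0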
CHO-K1 Tl ctr – parental CHO-K1 activity in KCNQ2 potentiator counter-screen; shares compounds with KCNQ2 pot; parental CHO-K1 cells, FluxOR thallium flux fluorescence; zero = vehicle mean+3SD, 100% = vehicle-minus-blank window; activity increase over 3SD of controls, % at 10 µM; actives 43% (n = 1,200); AID 2282;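 active = signal rise of at least 3 SD above the untreated control mean, in both duplicate wells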;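 note: counter screen of KCNQ2 potentiator hits so any rise reflects channel-independent effects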
KCNQ1 sel pot – selectivity of KCNQ2 potentiators: effect on human KCNQ1; AID 2283; shares compounds with KCNQ2 pot; CHO KCNQ1 stable, FluxOR thallium flux fluorescence; beyond 3SD, as % of vehicle-control signal; activation over 3SD threshold, % at 10 µM; actives 28% (n = 1,200);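 active = fluorescence ratio rise of at least 3 SD of vehicle wells above their mean, in both replicate wells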
KCNQ2 pot confirm – rat KCNQ2 channel potentiator confirmation | shares compounds with KCNQ2 pot | CHO-KCNQ2 cells, FluxOR thallium flux fluorescence | potentiation, less the hit threshold, % at 10 µM | actives 68% (n = 1,200);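 active = fluorescence ratio rising 3 SD or more over the vehicle control mean in both replicates, plus primary screen hit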;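 note: peak minus minimum thallium fluorescence divided by baseline after K/Tl stimulus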
Kir21 spec – mouse Kir2.1 off-target activity of KCNQ2 potentiators. actives 2% (n = 1,200). HEK293 Kir2.1, FluxOR thallium flux fluorescence. activity over 3SD threshold, % at 10 µM. shares compounds with KCNQ2 pot;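 active = fluorescence ratio rise of at least 3 SD above the vehicle-control mean, seen in both replicates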
KCNQ2 W236L pot – potentiates the retigabine-insensitive rat KCNQ2 W236L mutant channel. AID 2558. CHO KCNQ2-W236L, automated patch clamp current. current increase over 3SD of negative controls (%), stronger effect = higher value, % at 25 µM. shares compounds with KCNQ2 pot. actives 10% (n = 940);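 active = current increase at least 3 SD of the untreated controls above them in both duplicate recordings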
Of the large screens only hits and unclear results are named; the others gave an inactive call (follow-up assays come after a bar, where shown). In the library only some 1.6% were active in any assay of this set; here they are far more common.

COc1ccc(/C=C2\N=C(c3ccc(C)cc3)OC2=O)cc1	none (no result: KCNQ2 pot)
C=CCNCc1ccccc1[N+](=O)[O-]	none
Cn1c(C(=O)OCC(=O)NCc2ccc(F)cc2)cc2occc21	none (no result: KCNQ2 pot)
CC1=C(C(=O)OC2CCCCCCC2)C(c2cccc(O)c2)NC(=O)N1 (centres undefined)	KCNQ2 pot 20 | Kir21 conf inh inactive | HEK293 Tl flux inactive | CHO-K1 Tl ctr inactive | KCNQ1 sel pot inactive | KCNQ2 pot confirm 82 | Kir21 spec inactive | KCNQ2 W236L pot 29%
O=c1nc2n(c3ccc([N+](=O)[O-])cc13)CCCCC2	none (no result: KCNQ2 pot)
CCc1cc(C)cc(OCCOc2ccccc2/C=N/NC(C)=O)c1	none
COc1ccccc1S(=O)(=O)Cc1ccc(C(=O)N2CCN(c3ccccc3)CC2)o1	none (no result: KCNQ2 pot)
Oc1ccc(CN2CCc3ccccc3C2)c2cccnc12	KCNQ2 pot 13 | Kir21 conf inh 32% | HEK293 Tl flux inactive | CHO-K1 Tl ctr 44 | KCNQ1 sel pot inactive | KCNQ2 pot confirm 1.3 | Kir21 spec inactive | KCNQ2 W236L pot inactive
Cc1cc(C)c(C#N)c(SCC(=O)CC(=O)OC(C)C)n1	none (no result: KCNQ2 pot)
CCOc1cc(CNCc2ccncc2)cc(Cl)c1OC	none
C=CCOc1ccccc1CN1CCC(Oc2cc(C(=O)NC3CC3)ccc2OC)CC1	none (no result: KCNQ2 pot)
Cc1ccnc(NCc2ccccc2O)c1	none
O=C(O)/C=C/C(=O)Nc1ccccc1SC(F)(F)F	none (no result: KCNQ2 pot)
Cc1ccccc1OCCC(=O)OCC(=O)c1c(N)n(CC(C)C)c(=O)n(C)c1=O	none (no result: KCNQ2 pot)
CCN1CCN(C(=O)CN(CC)S(=O)(=O)c2ccc(F)cc2)CC1	none (no result: KCNQ2 pot)
CCCCN(C(=O)CSc1cc(C)c2ccccc2n1)c1c(N)n(Cc2ccccc2)c(=O)[nH]c1=O	none
CCOc1ccc(S(=O)(=O)NCCC(=O)NCC(c2cccs2)N2CCOCC2)cc1 (centres undefined)	none
CCSC(=S)c1c(C)[nH]n(-c2ccccc2)c1=O	KCNQ2 pot 7 | Kir21 conf inh inactive | HEK293 Tl flux 222% | CHO-K1 Tl ctr inactive | KCNQ1 sel pot inactive | KCNQ2 pot confirm inactive | Kir21 spec inactive | KCNQ2 W236L pot inactive
O=C1CSC(c2cccs2)N1c1ccccc1 (centres undefined)	none
COC(=O)c1ccc(OC(=O)c2ccc(OC)cc2)c(OC)c1	none (no result: KCNQ2 pot)
CNS(=O)(=O)/C=C/c1ccccc1	KCNQ2 pot 16 | Kir21 conf inh inactive | HEK293 Tl flux inactive | CHO-K1 Tl ctr inactive | KCNQ1 sel pot inactive | KCNQ2 pot confirm inactive | Kir21 spec inactive
COc1ccccc1Oc1ccc(S(=O)(=O)N2CCCCC2)cc1NC(=O)CCNC(C)=O	none (no result: KCNQ2 pot)
O=C(O)C(Sc1ccncn1)c1ccccc1 (centres undefined)	none (no result: KCNQ2 pot)
O=C1c2ccccc2CN1C(CO)Cc1ccccc1 (centres undefined)	none (no result: KCNQ2 pot)
O=C(CCS(=O)(=O)c1ccc(Br)s1)NC1CCCCCC1	none | Kir21 conf inh inactive | HEK293 Tl flux 70.0%
CC1(C)CCc2cc(-c3ccnc(=S)[nH]3)ccc2O1	none (no result: KCNQ2 pot)
CC(C)Oc1ccc(CNC(=O)CC(c2ccccc2)c2cc(Cl)ccc2O)cc1 (centres undefined)	KCNQ2 pot 14.7 | Kir21 conf inh inactive | HEK293 Tl flux 128.5% | CHO-K1 Tl ctr 10.8 | KCNQ1 sel pot 17.7 | KCNQ2 pot confirm 59.0 | Kir21 spec inactive | KCNQ2 W236L pot inactive
CCOc1ccccc1NC(=O)Cn1c(=O)n(-c2ccc(OC)cc2OC)c(=O)c2c(C)c(C(=O)N(CC)CC)sc21	none (no result: KCNQ2 pot)
COc1ccc(CCn2c(=N)c(S(=O)(=O)c3ccc(C)cc3)cc3c(=O)n4ccccc4nc32)cc1	none
CSc1nc(-c2ccc(C)cc2)[nH]c1S(=O)(=O)c1ccccc1	none (no result: KCNQ2 pot)
COc1ccc(Nc2nc(N3CCCCC3)c3ccccc3n2)cc1	none (no result: KCNQ2 pot)
Cc1ccsc1CN(C(=O)c1ccccc1)C1CCS(=O)(=O)C1 (centres undefined)	none (no result: KCNQ2 pot)
N=c1c2c(-c3ccccc3)c(-c3ccccc3)n(Cc3ccco3)c2ncn1Cc1ccco1	KCNQ2 inh -6.9 | Kir21 conf inh 54% | HEK293 Tl flux inactive
O=c1oc2cc(O)ccc2c2c1CCCC2	none | Kir21 conf inh inactive | HEK293 Tl flux inactive
O=C(NCCS(=O)(=O)NC1CCCC1)c1ccc(F)cc1	none
c1ccc(-c2ccc3c(c2)NCCN3)cc1	none
CC[C@@H](C)[C@H](CN[C@H](CNC)C(C)C)NC[C@@H](C)c1ccc(CC(C)C)cc1	none (no result: KCNQ2 pot) | Kir21 conf inh 26.5% | HEK293 Tl flux inactive
CCCC(=O)NC(Nc1ccccc1F)C(Cl)(Cl)Cl (centres undefined)	none | Kir21 conf inh 58% | HEK293 Tl flux 62%
CC(C)COCc1ccc(O)c2ncccc12	KCNQ2 pot 7.7 | Kir21 conf inh inactive | HEK293 Tl flux inactive | CHO-K1 Tl ctr inactive | KCNQ1 sel pot 11 | KCNQ2 pot confirm 51 | Kir21 spec inactive | KCNQ2 W236L pot inactive
Cc1cc(NCCCn2ccnc2)n2nc(C)c(-c3ccccc3)c2n1	none (no result: KCNQ2 pot)
C=CCn1c(SCC(N)=O)nc2scc(-c3ccc(C)o3)c2c1=O	KCNQ2 pot 5.3 | Kir21 conf inh inactive | HEK293 Tl flux 195% | CHO-K1 Tl ctr 22 | KCNQ1 sel pot inactive | KCNQ2 pot confirm 25 | Kir21 spec inactive | KCNQ2 W236L pot inactive
COc1ccc2nc(NC(=S)NC(=O)c3ccco3)sc2c1	KCNQ2 pot 13.3 | Kir21 conf inh inactive | HEK293 Tl flux inactive | CHO-K1 Tl ctr 3.0 | KCNQ1 sel pot 2.4 | KCNQ2 pot confirm 6.4 | Kir21 spec inactive | KCNQ2 W236L pot inactive
CCCCN(CCCNC(=O)CN1C(=O)COc2ccc(S(=O)(=O)N3CCC(C)CC3)cc21)Cc1ccccc1	none | Kir21 conf inh 66.5% | HEK293 Tl flux inactive
O=C(c1ccc(F)c(F)c1)N1CCCc2ccccc21	none
O=C(NCCCN1CCCCC1)C1CCC(CNS(=O)(=O)c2cccc3nsnc23)CC1 (centres undefined)	none
COc1ccc(/C=C/C(=O)N2CCCc3ccccc32)c(OC)c1	none (no result: KCNQ2 pot)

Screens from PubChem BioAssay.
